# Source: PubChem BioAssay (several laboratories)
# HSF-1 act: increases HSF-1 driven luciferase reporter signal. NIH3T3-HGL HSF-1 luciferase reporter, MG132, 8 h; 100% = twice DMSO control signal. activation, % at 9 µM. actives 1.7% (n = 300,000). AID 504408;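 active means mean replicate activation of at least 50% with a set share of replicates each reaching 50%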
# HSP90 inh: inhibitors of HSP90 luciferase refolding in rabbit reticulocyte lysate | actives 0.91% (n = 290,000) | AID 1789 | inhibition, % at 5.6 µM | luciferase refolding luminescence, 3 h;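 active means inhibition above the screen-wide mean plus 3 SD, computed separately per campaign, cut at about 16% in these data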;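 further: inhibitors lower the luminescence because luciferase stays unfolded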
# HSF1 inh: HSF1 inhibition | actives 0.77% (n = 300,000) | activity change, negative = inhibition, % at 7.5 µM (by protocol) | NIH3T3-HGL HSE-luciferase, MG132-induced, luminescence 8 h; active compounds read low;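 active means more than half of replicate wells show activity change below -50%, luminescence cut by over half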;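 further: luciferase reports HSF-1 transcriptional activity via heat shock element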
# FXN GAA850 act: frataxin GAA850 promoter activation; HEK293 lucGAA850 FXN promoter luciferase reporter, 24 h; percent of 10 µM SAHA response; activation, % at 6 µM; actives 0.56% (n = 360,000); AID 540364;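 active means activation above the average of all compounds screened plus 3 SD, cutoff fixed separately per campaign, cut at about 7.5% in these data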
# AHR activator: human AHR activation. activation, % at 5 µM. P35869. AHR-responsive luciferase reporter cells, luminescence. actives 2.5% (n = 320,000); in the data active means activation above about 47%
# NR0B1 inh: inhibitors of human orphan nuclear receptor DAX1 (NR0B1) | P51843 | HEK293 Gal4-DAX1 luciferase reporter, luminescence | inhibition, % at 6.75 µM | actives 0.99% (n = 340,000) | AID 504766;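 active means inhibition above the mean over all tested compounds plus 3 SD, cut at about 4.2% in these data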;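 further: inhibition shows as a rise in luminescence from relieved DAX1 repression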
# Target sequence (P51843 207-470 limits assumed): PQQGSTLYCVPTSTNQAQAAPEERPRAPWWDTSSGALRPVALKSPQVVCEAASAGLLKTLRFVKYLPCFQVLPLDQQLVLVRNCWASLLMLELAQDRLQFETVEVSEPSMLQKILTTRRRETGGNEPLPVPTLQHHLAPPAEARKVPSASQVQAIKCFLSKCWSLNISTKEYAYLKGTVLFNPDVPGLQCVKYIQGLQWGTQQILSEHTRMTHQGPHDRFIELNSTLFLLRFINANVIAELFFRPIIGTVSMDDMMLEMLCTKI
# HSP90 confirm: confirmation of HSP90 inhibitors | actives 64% (n = 2,300) | shares compounds with HSP90 inh | inhibition, % at 5.9 µM | AID 1846 | rabbit reticulocyte lysate, luciferase refolding luminescence, 3 h; in the data active means inhibition above about 18%
# FLuc counter: blocks native firefly luciferase in HSP90 counter-screen; shares compounds with HSP90 inh; purified native firefly luciferase, luminescence; inhibition, % at 5.9 µM; actives 48% (n = 2,300);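 active means inhibition above the mean inhibition of all tested sample wells plus 3 SD, cut at about 10% in these data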
# Hits are given with their value; . = inactive; ? = inconclusive; / = no result shown. Only some compounds are listed: those with a hit (about 5.9% of all), similar ones and a draw of the others.
SMILES,HSF-1 act,HSP90 inh,HSF1 inh,FXN GAA850 act,AHR activator,NR0B1 inh,HSP90 confirm,FLuc counter
CCc1ccc(NC(=O)c2nc(S(=O)(=O)Cc3ccccc3)ncc2Cl)cc1,.,.,?,.,.,.,/,/
COC(=O)c1ccccc1NC(=O)c1ccc(-c2ccc(Br)cc2)o1,.,.,.,.,.,.,/,/
COc1ccc(C(=O)Nc2nc3ccccc3[nH]2)cc1,.,74,.,.,50,.,86,80
COn1c(-c2ccc(Cl)cc2)nc2ncccc21,.,.,.,.,.,.,/,/
O=c1oc(Nc2cccc(F)c2)nc2ccccc12,.,18,.,.,.,.,.,.
Nc1ccccc1-c1ccc(Cl)cc1,/,/,/,.,/,.,/,/
Cc1ccc(-n2cc(C(=O)c3ccccc3O)cn2)cc1,.,31,-77,.,.,.,61,48
CCC(=O)c1ccc(OCC(=O)Nc2ccc(N3CCOCC3)cc2N2CCOCC2)cc1,.,28,.,.,.,.,.,.
COCCn1c(C)cc(C(=O)CSc2n[nH]c(N)n2)c1C,.,.,.,.,.,.,/,/
O=C(Cc1ccc(Cl)cc1)Nc1ccccc1Sc1ccccc1,.,.,.,.,.,.,/,/
Cc1cc(-c2nc3ncccc3o2)ccc1NC(=O)c1ccc([N+](=O)[O-])o1,/,/,/,.,/,.,/,/
CCN(C=NC1=NN(c2cccc(C(F)(F)F)c2)CC1)CC,.,21.9,.,.,.,.,.,.
CCOC(=O)CCCCCC(=O)Nc1ccc2c(c1)C(=O)N([C@@H](C)CO)C[C@H](C)[C@H](CN(C)C(=O)c1ccccc1)OCCCC[C@H](C)O2,/,/,/,.,/,.,/,/
C/C(=N\NC(=O)c1cc2ccccc2cc1O)c1cccs1,.,22.4,.,.,.,.,33.7,37.9
CCCn1cnc2c1c(=O)n(CCCCC(C)=O)c(=O)n2C,.,/,.,.,.,.,/,/
CC1CCCN(C(=O)CSc2nnc(-c3c[nH]c4ccccc34)o2)C1 (stereo unspecified),.,38.4,.,.,.,.,.,.
O=C(NC1=NCCS1)c1cc2ccccc2o1,.,34,.,.,.,.,56,47
CC(=O)C1=C(O)C(=O)N(c2ccccn2)C1c1cccc(F)c1 (stereo unspecified),.,.,.,.,.,.,/,/
CC(C)CN(C(=O)C1CCCC1)C1CCS(=O)(=O)C1 (stereo unspecified),.,/,.,.,/,.,/,/
Cc1ccc2[nH]c(=O)c(CN(CCCO)C(C)c3nnnn3Cc3ccco3)cc2c1 (stereo unspecified),.,.,.,.,.,.,/,/
CC(=O)c1cc(-c2ccccc2)n(CCC(=O)NC2CCCCC2)c1C,.,27.0,.,.,.,.,.,.
CCOC(=O)C(=O)Nc1ccc([N+](=O)[O-])cc1OC,.,21.7,.,.,.,.,.,.
CC12C=CC(=O)C=C1CCC1C2C(O)CC2(C)C1CCC2(O)C(=O)CO (stereo unspecified),/,/,/,.,/,.,/,/
O=C(/C=C\Nc1ccc2c(c1)OCO2)c1ccccn1,.,71,-72,.,.,.,96,90
CS(=O)(=O)c1nc(-c2ccc(Br)cc2)cc(-c2ccccc2)c1C#N,.,.,.,.,.,.,/,/
COc1ccc(/C=N/Nc2ncccc2[N+](=O)[O-])c(OC)c1,.,51,.,.,.,.,70,62
O=C(Nc1ccccn1)c1cc2ccccc2o1,.,69,.,.,.,.,80,78
COc1cc(C)c(S(=O)(=O)Nc2ccccc2F)cc1C,.,.,.,.,.,.,/,/
Cc1c(NC(=S)NC(=O)c2cc3ccccc3o2)cccc1C(=O)O,.,21,.,.,.,.,20,.
O=C1NC2(CCCCCC2)C(=O)N1Cc1cccc([N+](=O)[O-])c1,.,.,.,.,.,.,/,/
